Data reported in the supplement of paper PMC11417369.
± gives the standard deviation of the averaged measurements. Over roughly 25,000 sequences, “ln(normalized median fluorescence intensity)” has its median near 8.6; the highest 2% begin near 10. This is one part of a sample in which the highest values are shown more often than they occur.

system: PfAP2-EXP AP2 domain (GST-tagged); assay: gcPBM binding intensity (ln(normalized median fluorescence intensity)); higher = stronger DNA binding
Summary of the method: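 Each value is the highest Masliner-normalised natural-log median intensity across replicate spots of either orientation of a probe. The probes were primer-extended double-stranded 36-bp intergenic genomic sequences on an Agilent 4 × 180k array, alongside negative controls, exposed for 1 h to GST-tagged P. falciparum DNA-binding domains expressed in E. coli. Bound protein was picked up with Alexa488 anti-GST antibody and scanned at 488 nm.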

| Sequence | gcPBM binding intensity (ln) |
| --- | --- |
| TTTTTTAAATGTATTAAAATTATATATATATATATA [GTGCAC_negctrl_site570] | 10.2 ± 0.25 |
| TATTATATTCTGCTTACACACATATATATATATATA [CACACA_site3060] | 10.3 ± 0.38 |
| TATTATTTTTTTATTCTATTAAAAAGAAAAAAATGA [CACACA_negctrl_site407] | 7.95 ± 0.47 |
| AATACATATAATACAACACACAAGTAATATAAACCT [CACACA_site3597] | 8.87 ± 0.53 |
| AAAAAAAAAAAAAAATGTACATATAAATAAATATAT [XGTACX_site7248] | 8.51 ± 0.42 |
| AAAAAAACACACACATATATATATATATATATATAT [GTGCAC_negctrl_site498] | 10.2 ± 0.41 |
| CACATATATACACATACACACACACCCATACACCCA [CACACA_site8505] | 8.77 ± 0.33 |
| TATAATATAAAATATGCACACATTGGAATGGGAGAA [CACACA_site3746] | 8.97 ± 0.35 |
| ATTCTAAATAAATGTACACACAAAAATAAATGTATA [CACACA_site1732] | 8.61 ± 0.31 |
| ATTTAAAAAAGAAAGGTGCATTTCAATAATGTAAAA [GTGCAC_site9585] | 8.62 ± 0.15 |
| TCATAAATATGAAAAAGTACAAAGGTAGATTTTGAA [XGTACX_site4535] | 8.48 ± 0.3 |
| AAAAAAATATATATATATATATATATATATATATAT [TGCATGCA_negctrl_site7] | 10.1 ± 0.26 |
| AAACATAAGAAACACACACACATATATATATATATA [CACACA_site3642] | 10.1 ± 0.35 |
| TATACAGACAGACACACACACATATATATATATATA [CACACA_site1734] | 10.1 ± 0.42 |
| ATATATATATATATATGTACATATTTTAATAATTAA [XGTACX_site8549] | 10.2 ± 0.23 |
| TTTTTAAAACATATCACACATATATATATATATATA [CACACA_site5991] | 10.3 ± 0.41 |
| AAAATTAAAAATTACTGTACGTATTAGAGAATAAAT [XGTACX_site2567] | 8.53 ± 0.32 |
| CCAACTAAAAAGGAATGTACATAGTTATGGTTGGAA [XGTACX_site8762] | 9.04 ± 0.47 |
| ATATAAAAAAAAAAAAAAAAATATATATATATATAT [GTGCAC_negctrl_site251] | 10.2 ± 0.13 |
| TTATATGGATATACAGTGCATATATACATATAAGTG | 8.61 ± 0.26 |
| TAATATAACAAAAAAATAAAATAAAATAAAAAATAA [CACACA_negctrl_site109] | 8.4 ± 0.41 |
| AAATGTTATATATAATGTACTTGTAAGAACGTTCCT [XGTACX_site2840] | 8.67 ± 0.45 |
| TTTTTATAACATAAAAGTACATATTTTTAATTTAAT [XGTACX_site4394] | 8.05 ± 0.4 |
| GTATTTTTAAATGACACACACATATATATATATATA [CACACA_site1662] | 10.2 ± 0.5 |

| Sequence | gcPBM binding intensity (ln) |
| --- | --- |
| TTGTAAGAAAAACACACACACACATATATATATATA [CACACA_site795] | 10.1 ± 0.23 |
| AGAATAAATAAATATTGTACATATAAAATATATATA [XGTACX_site896] | 8.39 ± 0.35 |
| AAAAGATAATTATGCACACACACACCCCCACCCAAC [CACACA_site2570] | 10.67 ± 0.099 |
| ATAATCTGACAAATGTGTACACATATATATATATAT [XGTACX_site2379] | 10.3 ± 0.34 |
| ATATATATATATATAGTGCATAAAATAAGTTTCTAA | 10.2 ± 0.28 |
| ATAATAAAAATAAAATGTACATACATAAATATATAT [XGTACX_site6228] | 8.62 ± 0.28 |
| TTTAAATAAAATATTACACACTTAGAAAAATATATA [CACACA_site3663] | 8.38 ± 0.28 |
| ATAGAACTGAATAAATCTATAAATAAATATATATAT [GTGCAC_negctrl_site604] | 9.16 ± 0.23 |
| TATATATATACTTAATGTACATATATATATATATAT [XGTACX_site3102] | 10.3 ± 0.2 |
| TTTAATCATATGTTATATAATAAGCCCCCCCCCCAA [CACACA_negctrl_site486] | 11 ± 0.12 |
| TTGTTCTTTCAAATTATACACACCAAAAAAAAAAAA [CACACA_site3070] | 8.53 ± 0.4 |
| TATTATAGTATATATTGTACATATATATATTTTTTA [XGTACX_site8831] | 8.35 ± 0.37 |
| TAAACCAAAAAAAGTAGTACAAATATTATAAAAAAA [XGTACX_site8497] | 8.69 ± 0.39 |
| TAATTATATGTATACACACACATACATTTACATAAC [CACACA_site3238] | 8.66 ± 0.52 |
| AGTATACACAGACACACACACACATATATATATATA [CACACA_site8510] | 10.2 ± 0.23 |
| ATACATATACACATATGTACATATGAAAAGAAAAAT [XGTACX_site6445] | 8.94 ± 0.45 |
| GGTATATATTTATAATGTACATATTCATATATATAA [XGTACX_site3291] | 8.45 ± 0.39 |
| TATATATATAAGATTGTGCACATTAAAATGATAGAA [GTGCAC_site9621] | 9.265 ± 0.049 |
| TAAATATATTTATACACACACACCAAAGCAATAGAT [CACACA_site7393] | 9.12 ± 0.35 |
| TTATTTATTTATTGTTGTACACAAAATGATTCTTAA [XGTACX_site6480] | 8.7 ± 0.2 |
| AAAAATAAAATAAAGAAGGAAAATAAAAAAATAAGG [CACACA_negctrl_site1811] | 8.79 ± 0.44 |
| TACAGATATTATTGCACACATATAAAATACCCCCAA [CACACA_site6014] | 9.53 ± 0.33 |
| TTTATTAATTAAACCATACACACATAATTTTTTTAT [CACACA_site842] | 8.34 ± 0.47 |
| TATGTATATTTTTTTGTGCACATATATATATATATA | 10.2 ± 0.26 |

| Sequence | gcPBM binding intensity (ln) |
| --- | --- |
| AAACCTTTAGAAAATCGTACAAAACATAACCACCTA [XGTACX_site1098] | 8.81 ± 0.61 |
| TCTTTATATATATATATATGTGTGAATGTTAAGTAT [XGTACX_negctrl_site135] | 8.74 ± 0.33 |
| ATGTGTATATATTATTGTACATATATATATATATAT [XGTACX_site4627] | 10.3 ± 0.2 |
| TATATTGCCCTTCACACACACACATATATATATATA [CACACA_site2492] | 10.2 ± 0.28 |
| AAAAATTTTAATTAGGAACACACATATATATATATA [CACACA_site9016] | 10.1 ± 0.27 |
| TGAACTCACGAGCACACACACACATATATATATATA [CACACA_site8248] | 10.2 ± 0.34 |
| ATAATATCTTTATGTGTGCACATATATATATATATA | 10.1 ± 0.38 |
| ATATATTTATTTATATGTACATATTATATATTATAG [XGTACX_site3371] | 8.55 ± 0.35 |
| ATATATATATATATATGTACTCATATTTTATTATTT [XGTACX_site898] | 10.1 ± 0.3 |
| TTGGATAAAAAATATGTACACACATATAGATATCTA [CACACA_site8862] | 8.48 ± 0.31 |
| TAATACCATAACAAGTGTACATAAATAATTATTGTA [XGTACX_site4949] | 8.8 ± 0.44 |
| TTTATTATTATATTATTTTAATTTTTCTTTAGTACA [GTGCAC_negctrl_site392] | 8.29 ± 0.32 |
| TCTTTTTCTTCTTATGTGCACATCAATTATGCTTCT | 9.33 ± 0.35 |
| ATAATACGAATTTGTAGTACATTTATAATAACATGA [XGTACX_site2614] | 8.37 ± 0.17 |
| AATATATTTTTTCACTGTACTTTTATTATATATACA [XGTACX_site8312] | 8.97 ± 0.36 |
| TATATATCTATATATTGTACATATGTTTGTATGTGT [XGTACX_site7420] | 8.54 ± 0.29 |
| TATATTTATACAATATGTACATATTATATATATATA [XGTACX_site3098] | 9.57 ± 0.26 |
| ATATATATATGTTTGTGTACTTATGATATCATATAA [XGTACX_site3276] | 9.66 ± 0.099 |
| TTTTTATTGTTATAGTTATAATATATTATTTGATTA [XGTACX_negctrl_site27] | 8.44 ± 0.4 |
| CATATTATATTCTGCTTACACACATATATATATATA [CACACA_site3059] | 10.1 ± 0.42 |
| TTAACCACTAAAAGTACACACATATATACCTATATA [CACACA_site6026] | 8.45 ± 0.28 |
| CTTTTAAATTATTTTTGTACATAATTATATATATAT [XGTACX_site4128] | 9.4 ± 0.32 |
| AAAAAAAAAAAAAAAACACACATATATGTATATATA [CACACA_site3276] | 8.28 ± 0.5 |
| TTACATATTATACGAAGTACGTACAAATACTTATAT [XGTACX_site8598] | 8.6 ± 0.26 |

| Sequence | gcPBM binding intensity (ln) |
| --- | --- |
| AAAAAAAATATAATATGTACATATCTATATATCAAC [XGTACX_site4881] | 8.55 ± 0.38 |
| AAAAAAAAAAAAAAAAGTACATATATATATAATTAT [XGTACX_site7836] | 8.54 ± 0.43 |
| GGAATATTAAAAAAATGTACAAAAAATAATATCCAT [XGTACX_site2596] | 8.97 ± 0.36 |
| TATATATATATGTGTACACATGTCGCATTTTTTTAT [CACACA_site4648] | 10 ± 0.26 |
| CAAGGAACCAGACACACACACATAAATGTATTTATA [CACACA_site6491] | 8.39 ± 0.48 |
| AAAAATTTAAGTGGGGGTACATTTTTTTAACACCTT [XGTACX_site1093] | 9.46 ± 0.48 |
| CTCAACATATACGTAACACACATATATATATATATA [CACACA_site3838] | 10.2 ± 0.41 |
| TATATATATACATATTGTACATGTGTATATTTTTTT [XGTACX_site361] | 8.93 ± 0.042 |
| CACAAATAAATACATACACACATATATACTCATATA [CACACA_site4379] | 8.37 ± 0.49 |
| TCAAAAATTTATATAGTGCAATATATATATAATGTA | 8.31 ± 0.42 |
| TTGCATTGATCAAACATACACACATGGTTAATAAAA [CACACA_site2084] | 8.64 ± 0.47 |
| TATATGACAAGATAAAGTACAAATTTGTATATATAT [XGTACX_site3027] | 8.97 ± 0.25 |
| ATATTGGAGCACAACACACACAAGTATATATATGGA [CACACA_site1546] | 8.8 ± 0.47 |
| TTATTTAACGTATTCTCACACATATATATATATAAT [CACACA_site5226] | 8.64 ± 0.42 |
| AACAATTAGAATAACGCATGCATTTATAATATAGAA [TGCATGCA_site595] | 9.52 ± 0.071 |
| TATATATAGAAACACACACACATATATATATATATT [CACACA_site4115] | 8.7 ± 0.37 |
| ATCTATGAAAAAGGTACATGCAATAAAGAAACATAT [TGCATGCA_site805] | 9.54 ± 0.45 |
| AAAACATCAAAAATGTGTACATATATATATATATAT [XGTACX_site8884] | 10.3 ± 0.21 |
| GGATAAAATGCTACGAGTACATAAGCATTTTTCCCT [XGTACX_site7796] | 8.73 ± 0.35 |
| CATATACATACACATACACACATACACCCATACACA [CACACA_site8514] | 8.77 ± 0.55 |
| TTTAATTAAAATATATGTACATATATATATATATAT [XGTACX_site4517] | 10.4 |
| ATATTTATGAAGTTCACACATATATATATATATATA [CACACA_site5954] | 10.3 ± 0.52 |
| ATATTTATAACTTGGTGTACTTTGAAAAAAAAAAAA [XGTACX_site5194] | 8.38 ± 0.26 |
